Shown are actives, neighbours in structure and some others; about 1.2% of the full set was active somewhere.
Glyco luc inh = increase of ERlucT glycosylation luciferase signal, primary screen, N-linked glycosylation inhibitor project, D54 ERlucT cells, luminescence, set 2 | D54 ERlucT glycosylation luciferase reporter, 24 h; percent of 100 nM tunicamycin response | reporter increase, % at 12.5 µM | actives 0.23% (n = 360,000);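 active = mean luciferase reporter signal, scaled so untreated is 0 and the glycosylation-blocking control 100, at or above a set limit in every replicate; inconclusive = mean reaches the limit but not every replicate does; inactive = mean below the limit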;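 note: luciferase carries N-glycosylation sites so blocking glycosylation raises the light; 0% = median of neutral control wells and 100% = median of 100 nM tunicamycin wells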
RAD52 anneal inh = RAD52 DNA annealing inhibitors, primary screen, biochemical, FRET, single point, set 2; recombinant RAD52 DNA annealing, FRET fluorescence; actives 0.46% (n = 360,000); DNA repair protein RAD52 homolog (Homo sapiens), P43351; AID 651710, 2012; inhibition, % at 18.7 µM;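 active = every replicate showing at least 50% inhibition; inconclusive = mean inhibition at least 50% but not in every replicate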
Target sequence (P43351 whole entry, looked up): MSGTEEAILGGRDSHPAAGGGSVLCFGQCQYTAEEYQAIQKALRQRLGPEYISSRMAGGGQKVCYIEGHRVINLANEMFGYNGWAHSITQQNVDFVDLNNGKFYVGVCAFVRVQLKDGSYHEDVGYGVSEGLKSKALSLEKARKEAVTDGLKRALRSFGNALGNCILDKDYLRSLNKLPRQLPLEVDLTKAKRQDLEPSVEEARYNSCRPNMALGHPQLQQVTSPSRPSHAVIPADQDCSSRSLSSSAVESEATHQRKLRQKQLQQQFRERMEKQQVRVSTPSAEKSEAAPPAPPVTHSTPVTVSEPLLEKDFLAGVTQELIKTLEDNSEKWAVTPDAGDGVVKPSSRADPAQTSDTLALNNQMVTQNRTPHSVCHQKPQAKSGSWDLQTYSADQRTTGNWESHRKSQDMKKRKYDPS
MLL AF4-AF9 inh = inhibitors of AF4 peptide binding to AF9, primary screen, biochemical, AlphaScreen, biotin-AF4 peptide, FLAG-AF9, single point | actives 0.47% (n = 350,000) | inhibition, % at 10 µM | Protein AF-9 (Homo sapiens), P42568;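 active = every replicate reaching a set inhibition limit, whatever the replicate mean, cut at about 25% in these data; inconclusive = mean inhibition reaches that limit but some replicates miss it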;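 note: 0% = plate neutral control median and 100% = total signal loss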
Casp6 inh = human caspase-6 inhibitors, primary screen, biochemical, VEID-R110 fluorescence, single point, set 2; P55212; purified caspase-6, Z-VEID-R110 cleavage fluorescence; inhibition, % at 12.5 µM; actives 0.53% (n = 350,000);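 active = mean inhibition across replicates at least about 35%, with every replicate also reaching that limit, limit read from the data; inconclusive = only one of the two criteria met; inactive = neither criterion met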;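 note: 0% = median of neutral control wells and 100% = no fluorescence left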
Target sequence (P55212 24-179 limits assumed): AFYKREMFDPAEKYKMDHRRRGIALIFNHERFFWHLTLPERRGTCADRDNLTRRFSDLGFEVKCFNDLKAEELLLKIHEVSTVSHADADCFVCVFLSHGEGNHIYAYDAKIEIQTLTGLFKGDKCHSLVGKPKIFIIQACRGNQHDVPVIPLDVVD
Target sequence (P55212 194-293 limits assumed): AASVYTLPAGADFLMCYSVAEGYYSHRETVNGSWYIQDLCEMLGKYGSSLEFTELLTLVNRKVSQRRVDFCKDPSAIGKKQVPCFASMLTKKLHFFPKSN
RAD54 branch = inhibitors of human RAD54 branch migration, primary screen, biochemical, fluorescence, single point | DNA repair and recombination protein RAD54-like (Homo sapiens), Q92698 | RAD54 Holliday junction branch migration, FAM/BHQ fluorescence | inhibition, % at 10.4 µM | actives 0.14% (n = 360,000) | AID 602329, 2012;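 active = mean normalized replicate activity at least 40 and at least half of replicates scoring 40 or more; inconclusive = only one of the two criteria met; inactive = mean below 40 and under half of replicates reaching 40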;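 note: 0% = median of neutral control wells and 100% = median of positive control wells; inhibitors cause a drop in the FAM fluorescence signal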
Rad54 DNA ctr = DNA binding of candidate compounds, dose response, artefact control for RAD54 inhibitor project, biochemical, fluorescence polarization, cherry-pick; shares compounds with RAD54 branch; Acridine orange-DNA displacement, 20 min; AC50, µM (titrated, usually from 35 µM), for inactives: at the highest dose activity change, negative = DNA binding; actives 8% (n = 460); AID 651673, 2012;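 active = signal drop giving an AC50 within twice the top valid tested concentration of each sample, actives reach about 35 µM in these data; inactive = activity opposite to expected, plus the rest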;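 note: polarization loss reports compound binding to salmon sperm DNA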
Alpha interfer = AlphaScreen signal interference counter-screen, dose response, artefact control, biochemical, cherry-picked samples, luminescence | AC50, µM (highest dose often 12 µM), for inactives: top-dose activity change, negative = inhibition | actives 45% (n = 530) | shares compounds with MLL AF4-AF9 inh; cut-off not given, nearly all actives have AC50 up to about 14 µM
DNA binder FP = DNA-binding compounds via dye displacement, dose response, artefact control for RAD52 inhibitor project, biochemical, fluorescence polarization, cherry-pick. actives 8% (n = 1,000). AID 652128, 2013. AC50, µM. Salmon sperm DNA/acridine orange FP displacement. shares compounds with RAD52 anneal inh;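 active = fitted half-maximal concentration for signal loss at or below twice the highest dose tested, in every separate run, actives reach about 64 µM in these data; inconclusive = runs disagree, or flat partial signal loss, or poor fit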
CASP1 counter = human caspase-1 inhibitors, dose response, selectivity assay for caspase-6 inhibitor project, biochemical, Z-YVAD-R110 fluorescence, cherry-pick, set 2 | shares compounds with Casp6 inh | purified caspase-1, Z-YVAD-R110 cleavage fluorescence | activity change, negative = inhibition, % at 35 µM | 100 tested, under 10 active | AID 743289, 2014;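 active = compounds lowering fluorescence whose fitted half-maximal concentration is no more than twice their top tested dose; inconclusive = flat fit with 30 to 70% inhibition, or poor fit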
Numbers without * were called inactive; i = inactive; ? = inconclusive; nt = no result shown.

SMILES	Glyco luc inh	RAD52 anneal inh	MLL AF4-AF9 inh	Casp6 inh	RAD54 branch	Rad54 DNA ctr	DNA binder FP	others
CN1CCN(CC(=O)n2c3c(c4ccccc42)CCCC3)CC1	-3.3	nt	nt	nt	nt	nt	nt
CN(C)CCNC(=O)c1cccc(-c2cnc3c(NC=O)cc(-c4cccs4)cn23)c1	-4.7	67.9*	16.6	0.7	62.9*	-17.5%	i
CCCN(CCC)CCCNC(=S)Nc1ccc2nc(N3CCN(C)CC3)cc(C)c2c1	3.4	75.4*	16.8	-63.5	62.7*	-9.5%	i
Cc1ccsc1-c1cc2nc(NCCCN(C)C)n(C)c(=O)c2s1	4.4	58.1*	12.4	-34.3	?	3.2%	i
C=CCc1ccccc1OCC(O)CN1CCN(CCN2C(=O)c3cccc4cccc(c34)C2=O)CC1 (centres undefined)	23.2	24.2	?	0.7	99.5*	0.0%	nt
COc1cc(N(C)C)ccc1C=c1c2ccccc2n2c1cc(-c1ccccc1)[n+]2C	8.6	45.0	84.4*	61.3*	nt	nt	nt	Alpha interfer=2.07µM*
Cc1c(C)n(CCN(C)C)c2ccc(C(=O)OCCN(C)C)cc12	6.9	102.8*	11.5	-49.5	103.8*	i	i
CCN(CC)CCC(c1ccc(N(C)C)cc1)c1c(OC)cc(OC)c2c(-c3ccccc3)cc(=O)oc12 (centres undefined)	-7.9	37.6	51.0*	-7.2	13.5	nt	nt	Alpha interfer=4.82µM*
O=C1c2cccc3cccc(c23)C(=O)N1CCCn1ccnc1	4.8	32.8	3.6	-0.5	51.4*	-13.8%	nt
O=C(Nc1cccc(F)c1)N[C@H]1CC[C@@H](CCn2cc(Cc3ccccc3)nn2)O[C@@H]1CO	nt	-0.4	0.1	3.4	-9.2	nt	nt
COc1ccc(NC(=O)Nc2ccc3c(c2)C(=O)N([C@H](C)CO)C[C@@H](C)[C@@H](CN(C)C(=O)c2ccccc2)OCCCC[C@H](C)O3)cc1	nt	1.7	0.9	-1.4	-2.8	nt	nt
Cc1ccc(NC(=O)c2c3c(nc4ccccc24)CCC3)cc1	1.3	-33.5	-7.5	-1.0	-6.3	nt	nt
CN(C)CCCNc1nc2cc(-c3ccn[nH]3)sc2c(=O)n1C	0.4	42.6	-4.5	-16.7	29.2	nt	nt
Cn1nc(-c2ccccn2)nc2c(=O)n(C)c(=O)nc1-2	-22.8	5.6	-7.4	95.4*	61.2*	11.8%	nt	CASP1 counter=-3.4
O=C(Nc1cccnc1)c1ccc(COc2ccccc2Br)o1	2.9	nt	nt	nt	-2.4	nt	nt
O=C(Nc1ccc(Nc2ccncc2)cc1)c1ccc(Nc2ccnc3ccc([N+](=O)[O-])cc23)cc1	0.2	93.6*	-0.6	-0.4	128.3*	4.1%	i
Oc1ccc(Nc2nc(N3CCCC3)c3ccccc3n2)cc1	53.2*	67.2*	nt	7.3	59.7*	i	i
C[C@@H]1CN([C@@H](C)CO)C(=O)Cc2cc(NC(=O)CCCN(C)C)ccc2O[C@H]1CN(C)C(=O)Nc1ccccc1	nt	-9.8	-5.4	-0.1	nt	nt	nt
Cc1cc(-c2cc(NC=O)c3ncc(-c4cccc(C(=O)NCCN(C)C)c4)n3c2)cc(C)c1O	-2.0	91.8*	21.3	-0.8	62.0*	-4.2%	i
CCN1CCN(C(=S)Nc2ccc3nc(N4CCN(C)CC4)cc(C)c3c2)CC1	-2.2	89.0*	3.7	-65.9	56.1*	-0.2%	i
CN(C)CCNC(=O)c1cccc(-c2cnc3c(NC=O)cc(-c4ccccc4F)cn23)c1	-0.8	96.4*	13.4	-11.0	63.0*	5.6%	i
O=C(CNc1cccc2ccccc12)N/N=C/C=C/c1ccco1	7.5	-5.5	7.3	3.3	nt	nt	nt
CCCc1nc2c(=O)n(C)c(=O)nc-2n(C)n1	-20.3	35.1	-3.6	96.5*	74.2*	-16.2%	nt	CASP1 counter=-12.0
CN(C)CCNC(=O)c1cccc(-c2cnc3c(NC=O)cc(-c4ccc(C(=O)N5CCOCC5)cc4)cn23)c1	0.8	62.6*	4.9	0.9	?	-5.2%	i
CC(C)OCC(O)CN1CCN(CCN2C(=O)c3cccc4cccc(c34)C2=O)CC1 (centres undefined)	33.3*	93.5*	1.6	-5.3	79.0*	-13.4%	i
SMILES	Glyco luc inh	RAD52 anneal inh	MLL AF4-AF9 inh	Casp6 inh	RAD54 branch	Rad54 DNA ctr	DNA binder FP	others
COc1ccccc1C#Cc1ccc([C@H]2[C@H]3CN(C(=O)C4CCC4)CCCCN3[C@H]2CO)cc1	nt	nt	nt	nt	-0.9	nt	nt
COc1ccc(-c2cc(NC=O)c3ncc(-c4cccc(C(=O)NCCN(C)C)c4)n3c2)cn1	-6.1	81.0*	8.5	-66.4	94.6*	-10.8%	i
C[C@@H]1CN([C@@H](C)CO)C(=O)Cc2cc(NC(=O)Cc3cn(C)c4ccccc34)ccc2O[C@H]1CN(C)S(=O)(=O)c1cccs1	nt	13.6	1.0	-2.7	-4.1	nt	nt
Cc1ccc(S(=O)(=O)NCC[C@@H]2CC[C@H](NS(=O)(=O)c3ccccc3Cl)[C@@H](CO)O2)cc1	nt	4.3	-0.6	1.9	-8.6	nt	nt
Cc1ccc2nc3c(c(Nc4ccc(O)cc4)c2c1)CCC3	13.3	45.7	15.4	3.5	66.6*	-1.0%	i
CC1CCCN(CCCNC(=O)c2cc3c(Cl)nc4ccccc4c3s2)C1 (centres undefined)	?	66.8*	7.8	-19.4	92.0*	-6.7%	39.4µM*
CCOC(=O)c1cnc2ccc(OCC)cc2c1NCCCN1CCOCC1	13.2	70.3*	1.2	-51.3	100.8*	-4.0%	i
CCN1CCN(c2cc(C)c3cc(NC(=S)N4CCCCC4)ccc3n2)CC1	-2.6	85.4*	18.7	-60.0	?	-11.0%	i
COc1ccccc1-c1cnc2c(c1)C(=O)N([C@H](C)CO)C[C@H](C)[C@@H](CN(C)Cc1ccncc1)O2	nt	-0.4	0.0	-1.0	13.0	nt	nt
COc1ccc2c3c(n(C)c2c1)[C@H](CO)N(C(=O)C1CCCC1)CC31CCN(CC2CCCC2)CC1	nt	18.4	5.1	1.9	nt	nt	nt
O=C(Cc1ccncc1)N1CC[C@@H]2[C@H]1c1cc(-c3cccc(F)c3)ccc1N[C@@H]2CO	nt	nt	nt	nt	-4.0	nt	nt

Screens (PubChem)
